From PubChem
Sfp PPTase inh: blocks B. subtilis Sfp PPTase activity | Biochemical Sfp PPTase activity, qHTS | 310,000 tested, 3.5% active | Potency, µM, actives largely listed as inhibitors | Q9F4F7;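 also: the enzyme is Sfp with the accession as filed and its product quenches rhodamine fluorescence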
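With Hepes-Na pH 7.6 buffer containing 10 mM MgCl2, Sfp (15 nM) modified BHQ-2-YbbR (12.5 uM) using rhodamine-CoA (5 uM). Two reads 30 minutes apart at 525/598 nm yielded each well's rate.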
G9a inh: blocks human histone lysine methyltransferase G9a. Q96KQ7. G9a H3K9 monomethylation, AlphaScreen, 2 h. Potency, µM (highest dose often 102 µM), usual class: inhibitors. 350,000 tested, 8.8% active. AID 504332; also: nearly all actives have a fitted effect of over 75% in size
Target sequence (Q96KQ7 913-1193 limits assumed): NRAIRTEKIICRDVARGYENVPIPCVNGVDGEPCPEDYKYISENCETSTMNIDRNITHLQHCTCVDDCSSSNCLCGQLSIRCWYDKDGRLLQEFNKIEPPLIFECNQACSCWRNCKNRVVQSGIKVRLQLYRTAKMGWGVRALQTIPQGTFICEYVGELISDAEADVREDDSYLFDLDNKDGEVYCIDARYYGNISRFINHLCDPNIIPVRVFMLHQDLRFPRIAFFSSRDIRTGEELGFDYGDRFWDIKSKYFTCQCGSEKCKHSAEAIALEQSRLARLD
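Methyltransferase reactions run at room temperature for 2 h (20 nM enzyme, 500 nM biotin-H3K9 peptide, 20 uM SAM) after a 15 min compound preincubation; product detected by AlphaScreen beads and anti-H3K9me1 antibody.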
JMJD2A Tudor: blocks the human JMJD2A Tudor domain. O75164. AlphaScreen JMJD2A-Tudor / H3K4me3 peptide binding. Potency, µM (top dose mostly 114 µM), hits mostly inhibitors. 390,000 tested, 4.4% active. AID 504339; also: nearly all actives have a fitted effect of over 50% in size
HP1b chromo inh: HP1-beta chromodomain-methylated histone interaction inhibition; P83916; AlphaScreen HP1-beta / biotin-H3K9me3 peptide binding; Potency, µM (top dose mostly 114 µM), actives largely listed as inhibitors; 390,000 tested, 0.56% active; also: nearly all actives have a fitted effect of over 70% in size
Target sequence (P83916 whole entry, looked up): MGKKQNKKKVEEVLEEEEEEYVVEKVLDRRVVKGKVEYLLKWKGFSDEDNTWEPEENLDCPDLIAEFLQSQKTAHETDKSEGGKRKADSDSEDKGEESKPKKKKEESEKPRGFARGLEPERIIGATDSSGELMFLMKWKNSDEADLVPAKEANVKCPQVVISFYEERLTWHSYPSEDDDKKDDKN
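AlphaScreen: HP1-beta (50 nM) preformed 30 min with biotin-H3(1-18)K9me3 peptide (50 nM) in PBS pH 7.4, 0.01% Tween-20. Compound added for 30 min at RT, then streptavidin donor/nickel chelate acceptor beads (10 ug/mL) for 30 min.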
BAZ2B inh: inhibitors of human BAZ2B bromodomain | AlphaScreen BAZ2B-H3K14Ac peptide displacement | 360,000 tested, 4.4% active | AID 504333 | Potency, µM (series often up to 114 µM), actives largely listed as inhibitors | Q9UIF8; also: nearly all actives have a fitted effect of over 60% in size
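Protein-peptide AlphaScreen: BAZ2B 50 nM, b-H3K14Ac 50 nM, 1x PBS pH 7.4 + 0.01% Tween-20. Preincubation 30 min RT; cpd 30 min RT (top 110 uM); beads 20 min RT, light-protected.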
Hits are given with their value; 0 = inactive; ? = inconclusive; - = no result shown; ! = not active in a repeat; [ ] = another dose, or the depositor's remark. Most compounds without a hit are left out; they make up all but 12% or so of the library. Calls follow the shape of the dose curve; as a rule, active = well fitted curve in the direction sought with a large enough effect; inconclusive = small, poorly fitted or top-dose-only effect, or another doubt; inactive = no such curve, though single readings can be large; an effect the other way counts as inactive or inconclusive.

SMILES	Sfp PPTase inh	G9a inh	JMJD2A Tudor	HP1b chromo inh	BAZ2B inh
C/C(=N/NS(=O)(=O)c1ccc(C)cc1)c1c[nH]c2ccccc12	0	25µM	0	0	0
CC1(C)c2ssc(=S)c2-c2ccccc2N1C(=O)CSC1=NCCS1	0	25.1µM	8.91µM	?	25.1µM
CCCSc1nsc(SCCC)c1C#N	0	0	0	0	0
CCCS(=O)(=O)Nc1c(C(=O)OC)[nH]c2ccccc12	0	50.1µM	0	0	0
CCOc1cccc2cc(C(N)=O)c(=N)oc12	0	32µM	0	0	0
CC(C)C[C@@H](CNCC(=O)[C@H](C)NC(=O)c1[nH]cnc1C(=O)N[C@@H](C)CN)NC(=O)c1nc[nH]c1C(=O)N[C@@H](C)C(=O)O	-	-	50.1µM	0	-
Cc1cc(-c2ccccc2C(=O)NCc2ccccc2)on1	0	0	0	0	0
CC(=O)N1c2ccccc2CC1C(=O)N1CCN(c2cc(Cl)ccc2C)CC1 (stereo not drawn)	-	0[12.7 µM]	0	0	0
CCc1ccc(C(=O)NNc2ccc(F)cc2F)cc1	0	0	?	0	0
CCCCOCC1CN(c2ccccc2)C(=O)CS1 (stereo not drawn)	0	0	0	0	0
COc1cccc(S(=O)(=O)NCc2ccc(C(=O)N3CCN(c4ccccc4)CC3)cc2)c1	0	63.1µM	0	0	0
COC(=O)C1=C(C)N(Cc2ccccc2)C(=NCC(C)C)N[C@H]1c1cccc(C(F)(F)F)c1	-	-	35µM	0	-
CCOC(=O)C1CCCN(Cc2cn(C)nc2-c2ccc3c(c2)OCCO3)C1 (stereo not drawn)	0	0	0	0	0
Cc1ccc(S(=O)(=O)NC(CC(C)C)C(=O)N2CCOCCOCCOCCOCC2)cc1 (stereo not drawn)	0	0	0	0	0
CCc1ccc(/C=C2/SC(N3CCOCC3)=NC2=O)cc1	0	-	0	0	0
COC(=O)/C=C1/SC(=NC(=O)c2ccccc2)NC1=O	28µM	22µM	?	0	0
COC(=O)Cn1c(C2CC(=O)N(c3c(C)cccc3C)C2)nc2ccccc21 (stereo not drawn)	-	14µM	0	0	0
C=CCn1c(C)cc(C(=O)COC(=O)c2n[nH]c(=O)c3ccccc23)c1C	-	-	0	0	-
CCOc1ccc(S(=O)(=O)Nc2ccc3c(c2)CCCN3S(=O)(=O)c2ccc(C)cc2)cc1	-	?	0	0	56µM
C=C(C)Cn1c(SCC(=O)N/N=C/c2ccccc2)nc2ccccc2c1=O	79µM	0	0	0	0
COc1ccc(N2CCN(CC(=O)Nc3ccccc3C(=O)NCc3ccccc3)CC2)cc1	-	?	56µM	?	45µM
CCOc1ccc(-c2c(C(=O)N/N=C(\C)c3ccccc3OC)nnn2-c2nonc2N)cc1	0	0	0	0	0
c1ccc(-n2c(-c3ccco3)nnc2-c2ccco2)cc1	0	0[12.7 µM]	0	0	0
COc1cc(C(=S)N2CCOCC2)ccc1OC(=O)c1cc(OC)c(OC)c(OC)c1	50µM	14µM	0	0	0
COc1cc(CNCc2cccnc2)ccc1OCc1ccccc1	0	0	0	0	0
SMILES	Sfp PPTase inh	G9a inh	JMJD2A Tudor	HP1b chromo inh	BAZ2B inh
O=C(CC1N=C2c3ccccc3N=C(SCc3ccc(Cl)cc3)N2C1=O)NCCc1ccccc1 (stereo not drawn)	-	0	79.4µM	0	0
O=C1c2ccccc2C(=O)N1CCN1CCc2ccccc21	0	?	?	0	50µM
COc1ccc(-c2ccccc2)cc1NCc1ccc(OC)c(OC)c1	?	10µM	40µM	?	40µM
COc1cc(CNc2ccc(C(=O)O)cc2)cc(Br)c1OCC(=O)NC(C)(C)C	0	0	0	0	0
CCOC(=O)C1=C(O)/C(=C/c2ccc(OCC(=O)O)c(OCC)c2)SC1=Nc1ccc(C)cc1	0	45µM	0	0	0
CCCCC[C@H](O)/C=C/C=C/C=C/[C@@H](O)C/C=C\CCCC(=O)O	0	-	-	-	-
Cc1ncoc1C(=O)N1CCc2c([nH]c3ccccc23)C1c1ccccc1F (stereo not drawn)	0	40µM	?	0	50µM
O=c1ccc(S(=O)(=O)N2CCCC2)cn1Cc1ccc(F)cc1	-	3.5µM	0	0	0
CCN1C(=O)[C@H]2[C@@H]3[C@H](O)C=CC(=O)[C@H]3CC[C@H]2C1=O	0	-	-	-	-
COc1cc2cc(C(=O)O)[nH]c2c(OC)c1OC	0	0	0	0	?
Cc1ccc(-c2csc(/C(C#N)=C(\O)CCl)n2)cc1	0	35µM	?	0	0
CC(=O)N(c1cccc(C)c1)S(=O)(=O)c1ccc(Cl)cc1	0	0	0	0	0
COC(=O)C1CCN(C(=O)CCC2CCCCC2)CC1	0	7.1µM	0	0	0
O=C(N/N=C/c1ccccn1)c1ccccc1	?	?	?	0	0
O=c1[nH]c(CN2CCN(CCO)CC2)nc2ccccc12	0	0	0	0	0
c1ccc(CCCN2CCN(c3ccccn3)CC2)cc1	0	40µM	25µM	?	?
CCSc1nnc(Cc2cc(=O)[nH]c(=O)[nH]2)n1-c1cccc(C)c1	0	?	0	0	0
COCCNC(=O)CSc1nc2scc(-c3ccccc3)c2c(=O)[nH]1	0	50.1µM	0	0	0
N/C(CS(=O)(=O)c1ccccn1)=N\OC(=O)c1ccccc1Cl	0	?	?	0	0
CC1(C)Cc2c(C#N)c(N3CCN(C(=O)c4ccccc4)CC3)nc(-c3ccco3)c2CS1	20µM	14µM	0	0	50µM
CC(C)c1ccc(Nc2nnns2)cc1	20µM	10µM	?	?	0
Cn1c(N)c(C(=O)CSc2nn(-c3ccccc3)c(=S)s2)c(=O)n(C)c1=O	-	50µM	0	0	0
COc1cc2c(cc1OC)C1=C(C#N)CC/C(=N\S(=O)(=O)c3ccccc3)N1CC2	0	79µM	0	0	0
CCCCOC(=O)c1ccc(OC(=O)N2CCOCC2)cc1	0	0	0	0	0
COc1ccccc1N1CCN(C2CCN(S(=O)(=O)c3ccc4ccccc4c3)CC2)CC1	0	45µM	?	?	?
SMILES	Sfp PPTase inh	G9a inh	JMJD2A Tudor	HP1b chromo inh	BAZ2B inh
O=[N+]([O-])c1ccc(NC(=S)NCCc2ccc(F)cc2)cc1	?	?	?	0	79.4µM
CCCCCc1cc(=O)oc2c(C(CCN3CCCC(C)C3)c3ccc4c(c3)OCO4)c(OC)cc(OC)c12 (stereo not drawn)	0	?	?	0	32µM
COc1cc(C(C2C(=O)CC(C)(C)CC2=O)C2C(=O)CC(C)(C)CC2=O)ccc1O	56µM	0[0.501 µM]	0	0	0
Cc1oc(-c2ccccc2Cl)nc1CN1CCCC1c1ccc(F)cc1 (stereo not drawn)	0	-	0	0	0
COc1cc(NS(=O)(=O)c2ccc3c(c2)n(C)c(=O)n3C)cc(OC)c1	0	0	0	0	?
Cc1ccc(S(=O)(=O)N2CCN(C(=O)/C=C/c3ccco3)CC2)cc1	?	45µM	79µM	?	50µM
Cc1cc2c(s1)c1cnn(Cc3ccc(C)c(F)c3F)c(=O)c1n2C	-	-	0	-	-
Cc1cccc(CNC(=O)Cn2nc(C)c3nn(-c4ccc(Cl)cc4)c(C)c3c2=O)c1	-	0	0	0	0
CCOc1ccc(NC(=O)CN(C)C(=O)C2CSC3(C)CCC(=O)N23)cc1OCC (stereo not drawn)	-	0	0	0	0
